Data on 85 compounds can be found in PubChem BioAssay AID652257 (The Scripps Research Institute Molecular Screening Center, 2013).

Out of some 370,000 compounds screened, about 4,800 (1.3%) were called active.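 Rule for the calls: active = inhibition above about 21% made by adding two undisclosed values (limit read from the data); inactive = the rest.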 Only a selection was taken, and actives are over-represented in it overall.

In the test the target is Protein arginine N-methyltransferase 1 (Homo sapiens) (UniProt Q99873). Briefly: PRMT1 methyltransferase inhibitors, primary screen, biochemical, fluorescence polarization (AID 652257). The following applies: recombinant PRMT1, activity-based probe fluorescence polarization; at 2.79 µM; active compounds read high. (In general: Fluorescence polarisation rises when a labelled molecule tumbles more slowly, as on binding a larger partner.)
Protein arginine N-methyltransferase 1 (Homo sapiens), sequence (Q99873 whole entry, looked up): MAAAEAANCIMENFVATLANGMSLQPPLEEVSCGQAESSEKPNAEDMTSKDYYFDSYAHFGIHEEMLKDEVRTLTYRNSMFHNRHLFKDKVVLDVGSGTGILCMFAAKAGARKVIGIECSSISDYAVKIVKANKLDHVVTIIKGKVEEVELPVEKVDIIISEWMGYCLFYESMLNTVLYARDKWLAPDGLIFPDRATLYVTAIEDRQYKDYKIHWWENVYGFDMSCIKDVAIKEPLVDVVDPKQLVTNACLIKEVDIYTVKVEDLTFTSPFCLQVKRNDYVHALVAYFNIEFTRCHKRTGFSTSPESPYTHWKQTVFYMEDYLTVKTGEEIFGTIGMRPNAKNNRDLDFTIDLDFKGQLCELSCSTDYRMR
As a reminder, the inhibition is the drop in the measured response relative to a control, in per cent. With `CCOc1cnc(C(=O)NNC(=O)c2ccccc2Br)o1`, the inhibition is 0.46% (inactive).
With `CN(C)C(=O)N=NC(=O)N(C)C` the figure was 27.4% (active).
With `COc1ccc(N2CCN(CCNS(=O)(=O)c3ccc(C(C)(C)C)cc3)CC2)cc1` the figure was 0.09% (inactive); with `CCN(CC)CCCC(C)n1c2nc(=O)[nH]c(=O)c-2nc2cc(Cl)ccc21` (stereo not given), 161% (active).
For `O=C(CC1CCCCC1)NCc1ccco1`, the inhibition is -1.65% (inactive).
With `CCOC(=O)c1ccc(N2C(=O)CC(N3CCC(C(=O)OCC)CC3)C2=O)cc1` (stereo not given) the figure was 53.2% (active); with `O=C(CCl)NC1CCCCN(Cc2cccc(C(F)(F)F)c2)C1=O` (stereo not given), 3.41% (inactive); with `CC(=O)N1CCN(C(=O)c2cc(-c3ccc(Cl)s3)nc3ccccc23)CC1`, 2.92% (inactive).
With `COc1ccc(Cl)cc1C=CC=NNC(=O)c1ccncc1` the figure was -0.1% (inactive).
With `CCC(NC(=O)C1C2C=CC3(CN(Cc4ccccc4)C(=O)C13)O2)c1ccccc1` (stereo not given) the figure was 2.19% (inactive); with `COc1ccc(N=C2C=CC(=O)O2)cc1`, 48.5% (active).
For the compound `Cc1ccc(NC(=O)c2cc(-c3ccc(C)o3)nc3ccccc23)nc1`, the inhibition is 47.4% (active).
With `O=S(=O)(NC1CC1)c1ccc2c3c(cccc13)CC2` the figure was -2.46% (inactive).
Regarding `CC(=O)c1ccc(N2CCN(CC(=O)Nc3ccccc3N3CCOCC3)CC2)cc1`, the inhibition is -1.3% (inactive).
Take `Cc1cccc(C)c1NC(=O)C(Cl)C(=O)c1ccccc1` (stereo not given): the inhibition is 32% (active).
With `COc1ccc(-c2cc(-c3nnc(SCC(=O)Nc4cccc5ccccc45)n3N)[nH]n2)cc1` the figure was 2.25% (inactive); with `O=C(CN1CCN(c2ccccc2O)CC1)NC(=O)NCc1ccccc1`, -0.8% (inactive).
With `Cc1cc2nc(-c3ccc(F)cc3)c(Cc3ccsc3)n2c(C)c1Br` the figure was 1.03% (inactive); with `O=C(CN(c1cc(C(F)(F)F)ccc1Cl)S(=O)(=O)c1ccccc1)NCc1cccnc1`, 0.93% (inactive); with `CC(C)OC(=O)c1sc2nc3c(cc2c1N)C(=O)CCC3`, 0.71% (inactive).
With `CN(C(=O)CN1CCN(c2cc(-c3ccc(OCc4ccccc4)cc3)ncn2)CC1)c1ccccc1` the figure was -1.91% (inactive).
On to `CCS(=O)(=O)Nc1cc(C(=O)OC)ccc1C(=O)OC`, for which the inhibition is 4.51% (inactive).
As to `O=C(OCC#CCSc1nnc(-c2ccco2)o1)c1ccc(F)cc1`, the inhibition was -2.56% (inactive).
Take `O=C(COC(=O)c1c(Cl)cccc1Cl)Nc1cccc(S(=O)(=O)NC2=NCCCCC2)c1`: the inhibition was -1.88% (inactive).
With `CC(=O)Nc1ccc(C(=O)Nc2nc(-c3cc(C)n(Cc4ccccc4)c3C)cs2)cc1` the figure was 25.2% (active); with `COc1cc2[nH]c(=S)n(Cc3ccc(F)cc3)c(=O)c2cc1OC`, 1.22% (inactive); with `N#CCC(=O)N/N=C/c1ccc(SCC(=O)Nc2ccccc2)o1`, 4.99% (inactive).
With `CCOC(=O)C(=O)N(Cc1ccccc1)c1ccccc1C(=O)Nc1cc(OC)ccc1OC` the figure was -1.5% (inactive); with `O=C(NN1C(=O)C2C3C=CC(O3)C2C1=O)c1ccccc1` (stereo not given), -3.32% (inactive).
With `CC(C)[C@@H](NC(=O)OC(C)(C)C)C(=O)NCC1CCC(C(=O)N[C@@H](Cc2ccccc2)C(=O)O)CC1` (stereo not given in full) the figure was 2.79% (inactive); with `COc1ccc(CN(CCN2CCOCC2)C(=O)c2ccc(C)cc2)cc1OC`, 2.63% (inactive); with `CSc1nsc(SCC(=O)Nc2cc(C(=O)O)ccc2C)n1`, 20.1% (inactive).
Regarding `Cc1ccc(-n2nc(-c3ccco3)cc2C(=O)NCc2cccnc2)cc1`, the inhibition was 35.6% (active).
With `CCc1cccc(CC)c1N1C(=O)CC(Sc2ccccc2N)C1=O` (stereo not given) the figure was -1.17% (inactive); with `COc1ccc(-c2cc(-c3nnc(SCc4ccc([N+](=O)[O-])cc4)n3N)[nH]n2)cc1`, -4.36% (inactive).
With `CC(C)NC(=O)NNc1c(Cl)cncc1Cl` the figure was -2.84% (inactive); with `Cc1ccc(-n2c(SCC(=O)Nc3ccc(S(=O)(=O)Nc4nccs4)cc3)nnc2-c2cccnc2)cc1`, -3.77% (inactive).
With `CCOc1ccc(NC(=O)C(C)N2C(=O)c3ccccc3C2=O)cc1` (stereo not given) the figure was -1.49% (inactive); with `CC(C)CSc1nnc(-c2cccnc2)n1Cc1ccccc1`, 1.95% (inactive).
With `O=C(CSc1ncn[nH]1)Nc1ccnc2ccccc12`, the inhibition was 0.32% (inactive).
With `CCN1C(=O)N[C@@H]2C[C@H](C(=O)N3CCCC3)[C@H](C)[C@H](c3ccccc3)C[C@@H]21` the figure was -4.4% (inactive); with `Cc1ccc(NC(=O)CSc2nn3c(=O)c(C)nnc3s2)cc1Cl`, 1.57% (inactive); with `CCCCNC(=O)C[C@H]1C(=O)N(Cc2ccc(OC)cc2)C2=CCCC[C@@]21C(=O)OCC`, 2.73% (inactive).
With `CCN(CC)C(=O)c1sc2nc(-c3ccccc3)ccc2c1N` the figure was 23.1% (active).
With `COC(=O)C(C(=O)OC)c1ccccc1NS(=O)(=O)c1cccc2ccccc12` the figure was -4.23% (inactive); with `FC(F)(F)c1cccc(Cn2ccc3ccc(-c4ccc5ccn(Cc6ccccc6)c5c4)cc32)c1`, -0.46% (inactive).
Turning to `O=C(/C=C/c1cccc(C(F)(F)F)c1)N1CCN(c2ccccn2)CC1`, the inhibition was 3.3% (inactive).
Take `O=C(NCc1ccc(Cl)cc1)C1CCCN(c2nc3ccccc3o2)C1` (stereo not given): the inhibition is 4.6% (inactive).
With `CCN1/C(=C\c2ccc3ccccc3[n+]2CC)Sc2cc(C)ccc21` the figure was -5.01% (inactive).
With `Cc1ccc2c(c1)c1ncnc(N3CCc4ccccc4C3)c1n2C` the figure was -0.03% (inactive); with `CCS(=O)(=O)c1cc([N+](=O)[O-])c(Sc2ccccc2N)s1`, 66.1% (active).
With `CCOc1ccc(C(=O)CCN2CCOCC2)cc1` the figure was 21.4% (active); with `COc1cccc2c1OCC(CN1CCN(C3CCCCC3)C(CCO)C1)=C2` (stereo not given), -3.92% (inactive); with `COCCN(C(=O)c1ccco1)c1nnc(-c2ccc(OC)cc2)s1`, 1.28% (inactive).
With `O=C(NC1=CC(=O)c2ccccc2C1=O)c1ccccc1`, the inhibition is 36.9% (active).
With `CC1CN(/C=C/C(=O)C(F)(F)F)CC(C)O1` (stereo not given) the figure was -0.81% (inactive); with `Cc1ccc(C(=O)NCC(=O)NC2CC2)cc1`, -3.08% (inactive); with `COc1cc(-c2nnn(CC(=O)NCc3ccccc3)n2)cc(OC)c1OC`, 2.73% (inactive).
Turning to `O=C(CN1CCC(NC(=O)NCc2ccccc2)CC1)Nc1ccc2c(c1)OCCO2`, the inhibition is 2.96% (inactive).
With `N#C/C(=C/c1ccc(N2CCCCC2)o1)C(=O)NCCc1c[nH]c2ccccc12` the figure was -51.4% (inactive); with `NC(=O)c1ccc(NC(=O)COC(=O)c2c3c(nc4ccccc24)/C(=C\c2ccc4c(c2)OCO4)CCC3)cc1`, 141% (active).
`O=C(c1ccccc1)c1ccc(-c2ccccc2C(=O)NC2CCCCN(Cc3ccc(Cl)cc3)C2=O)cc1` (stereo not given): the inhibition is -3.72% (inactive).
In the case of `O=C(O)/C=C/C(=O)NNc1ccc([N+](=O)[O-])cc1`, the inhibition is 59% (active).
With `CC(NCCc1ccc(S(N)(=O)=O)cc1)C(=O)NCc1ccccc1` (stereo not given) the figure was -3.01% (inactive); with `CCCCOCCCNC(=O)C[C@H]1C[C@@]2(C(=O)OC)C(=C[C@H](C(C)(C)C)O[C@@H]2C)N(CCc2ccc(OC)c(OC)c2)C1=O`, -3.25% (inactive); with `COc1ccc(-c2nn(C)c(=O)c3ccccc23)cc1NC(=O)COc1ccccc1`, 3.05% (inactive).
With `Cc1n[nH]c(=O)c2c(NC(=O)COC(=O)c3ncc(Cl)c(Cl)c3Cl)oc(C)c12` the figure was 7.67% (inactive).
With `Cc1cc(/C=N/Nc2ccc([N+](=O)[O-])cn2)c(C)n1-c1cccc(C(=O)O)c1` the figure was 23.6% (active); with `C[C@@H]1ON(C)[C@H]2C[C@H]3c4[nH]c5cccc(-c6ccc7c(c6)OCO7)c5c4CCN3C[C@@H]12`, -2.89% (inactive); with `CCN(C(=O)c1ccc(Br)cc1)c1ccccc1`, -3.92% (inactive).
Take `COc1cc(C(=S)NC2CCCCC2)ccc1O`: the inhibition is 29% (active).
With `COC(=O)[C@]12C[C@H](CC(=O)NCc3ccccc3)C(=O)N(Cc3ccccc3)C1=C[C@H](COCc1ccccc1)O[C@@H]2C` the figure was 1.65% (inactive).
With `CCN(CC)C(=O)CC[C@H]1CC[C@]2(CCCN(Cc3ccc(Cl)cc3)C2)O1` the figure was -4.34% (inactive); with `COc1ccccc1NC(=O)c1cc(Cl)nnc1Cl`, 0.83% (inactive); with `CCc1ccccc1N1C(=O)C2C3CC(=O)C(c4ccccc43)C2C1=O` (stereo not given), -4.03% (inactive).
With `CCc1ccccc1NC(=S)N(CCN1CCCCCC1)Cc1ccco1` the figure was -6.03% (inactive).
In the case of `O=C1C=CC(=O)N1c1ccc(N2CCCCC2)cc1`, the inhibition was 90.5% (active).
For `Cc1ccc(-c2nnc(SCC(=O)Nc3ccc(Oc4ccccc4)cc3)n2Cc2ccco2)cc1`, the inhibition is 4.18% (inactive).
With `CCN(C(=O)Nc1cccc2ccccc12)c1ccccc1` the figure was 9.59% (inactive).
With `CN(C)C(CNC(=O)c1cccc(S(=O)(=O)N2CCc3ccccc3C2)c1)c1ccccc1` (stereo not given) the figure was 2.65% (inactive); with `O=C(CCCCCN1C(=O)C2C3C=CC(C3)C2C1=O)Nc1ccccn1` (stereo not given), -1.78% (inactive); with `Cc1cc(NS(=O)(=O)c2ccc(NC(=O)CSc3nnc(-c4ccc(C(C)(C)C)cc4)n3Cc3ccco3)cc2)nc(C)n1`, 3.17% (inactive).
`CCCNC(=O)NCc1ccc(N2CCCC2=O)cc1`: the inhibition was 0.33% (inactive).
With `CCOc1ccc(C(=O)CCC(=O)NC2=NCCS2)cc1` the figure was 0.3% (inactive).
With `Cc1ccc(/C=C/C(=O)Nc2cc(S(=O)(=O)N3CCCCCC3)ccc2OCC(F)(F)F)o1` the figure was 24.7% (active).
